# Screening results as filed in PubChem.
# PLK1 PBD inh = blocks phosphopeptide binding to human PLK1 polo-box domain; P53350; Plk1 PBD binding of FITC phosphopeptide, fluorescence polarization; Potency, µM, without a hit: max response, negative = inhibition, hits mostly inhibitors; 360,000 compounds, 2.8% hits; further: series mostly up to about 57 µM; on the % scale 0 is the no-effect control and ±100 the full control effect; nearly all actives have a fitted effect of over 65% in size
# Target sequence (P53350 whole entry, looked up, the tested form may be a part): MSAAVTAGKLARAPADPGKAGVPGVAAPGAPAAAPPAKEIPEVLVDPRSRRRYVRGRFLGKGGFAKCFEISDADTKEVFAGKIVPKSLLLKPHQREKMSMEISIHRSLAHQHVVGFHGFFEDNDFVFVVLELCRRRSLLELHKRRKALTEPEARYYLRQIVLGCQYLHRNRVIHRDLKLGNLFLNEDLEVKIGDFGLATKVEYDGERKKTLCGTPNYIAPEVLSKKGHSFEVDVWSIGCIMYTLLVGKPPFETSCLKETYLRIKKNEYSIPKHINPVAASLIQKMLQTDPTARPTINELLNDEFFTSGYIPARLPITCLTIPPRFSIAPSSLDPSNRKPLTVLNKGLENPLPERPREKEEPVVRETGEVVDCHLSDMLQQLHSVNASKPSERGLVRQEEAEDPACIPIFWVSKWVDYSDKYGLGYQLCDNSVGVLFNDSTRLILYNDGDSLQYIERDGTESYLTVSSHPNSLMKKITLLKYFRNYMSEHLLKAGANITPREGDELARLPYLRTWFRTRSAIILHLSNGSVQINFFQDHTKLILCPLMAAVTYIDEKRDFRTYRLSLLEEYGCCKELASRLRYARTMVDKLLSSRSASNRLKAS
# 12-LOX inh = ALOX12 (human) lipoxygenase inhibition | purified 12hLO, xylenol orange hydroperoxide absorbance | Potency, µM (titrated, usually from 108 µM), for inactives: top-dose activity change, negative = inhibition, hits mostly inhibitors | 580,000 compounds, 1.1% hits | P18054; further: on the % scale 0 is the no-effect control and ±100 the full control effect
#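 Hydroperoxide product was detected by ferrous iron/xylenol orange as the 573 to 405 nm absorbance ratio. Arachidonic acid at 40 uM (final) was turned over for 30 min at room temperature by 150 nM human 12hLO, pH 7.0 Hepes buffer, after 15 min compound preincubation.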
# G9a inh = G9a (human) methyltransferase inhibition; G9a H3K9 monomethylation, AlphaScreen, 2 h; Potency, µM (series often up to 102 µM), for inactives: top-dose activity, negative = inhibition, actives largely listed as inhibitors; 350,000 compounds, 8.8% hits; further: on the % scale 0 is the no-effect control and ±100 the full control effect; nearly all actives have a fitted effect of over 75% in size
#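 Compounds were preincubated with 20 nM G9a for 15 min, after which biotinylated H3K9 peptide (500 nM) and SAM (20 uM) started a 2 h room-temperature reaction. Monomethylated product was quantified by antibody-based AlphaScreen chemiluminescence.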
# JMJD2A Tudor inh = blocks the human JMJD2A Tudor domain. O75164. AlphaScreen JMJD2A-Tudor / H3K4me3 peptide binding. Potency, µM (top dose mostly 114 µM), inactives show at the highest dose activity change, negative = inhibition, most hits filed as inhibitors. 390,000 compounds, 4.4% hits; further: on the % scale 0 is the no-effect control and ±100 the full control effect; nearly all actives have a fitted effect of over 50% in size
# HP1b chromo inh = blocks HP1-beta chromodomain binding to methylated histone tails. 390,000 compounds, 0.56% hits. Potency, µM (doses to about 114 µM), for inactives: at the highest dose activity change, negative = inhibition, usual class: inhibitors. AlphaScreen HP1-beta / biotin-H3K9me3 peptide binding. AID 540317. P83916; further: nearly all actives have a fitted effect of over 70% in size
#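 AlphaScreen: HP1-beta (50 nM) preformed 30 min with biotin-H3(1-18)K9me3 peptide (50 nM) in PBS pH 7.4, 0.01% Tween-20. Compound added for 30 min at RT, then streptavidin donor/nickel chelate acceptor beads (10 ug/mL) for 30 min.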
# BAZ2B block = blocks human BAZ2B | Q9UIF8 | AlphaScreen BAZ2B-H3K14Ac peptide displacement | Potency, µM (titrated, usually from 114 µM), without a hit: top-dose activity change, negative = inhibition, actives largely listed as inhibitors | 360,000 compounds, 4.4% hits | AID 504333; further: on the % scale 0 is the no-effect control and ±100 the full control effect; nearly all actives have a fitted effect of over 60% in size
#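 In this displacement format the biotinylated H3(5-23) peptide acetylated at Lys14 serves as ligand at 50 nM, with BAZ2B at 50 nM in PBS pH 7.4 containing 0.01% Tween-20. Donor and acceptor beads are 10 ug/mL final.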
# Active calls of the source: *; u = inconclusive; x = no result given; [ ] = remark or other dose. Hits are enriched below; roughly 9% of the tested compounds scored in any of these assays. The call rests on the fitted dose curve; in most records, active means well fitted curve in the direction sought with a large enough effect; inconclusive means small, poorly fitted or top-dose-only effect, or another doubt; inactive means no such curve, though single readings can be large; an effect the other way counts as inactive or inconclusive. Potency means the concentration at half of the fitted maximal effect.
SMILES,PLK1 PBD inh,12-LOX inh,G9a inh,JMJD2A Tudor inh,HP1b chromo inh,BAZ2B block
CCOCN(C(=O)Cn1c(CC(C)C)nc2ccccc21)c1c(C)cccc1CC,x,-24%,-34%[59 µM],0%,37%,-2%
COc1ccc(C(=O)/C=C/Nc2ccc(S(=O)(=O)Nc3cc(OC)nc(OC)n3)cc2)c(OC)c1,-6%,-14%,25µM*,-26%,10%,-22%
Oc1c(C(Nc2ccccn2)c2ccccn2)ccc2cccnc12 (configuration not stated),-25%,u,32µM*,-22%[11.4 µM],29%,-113%
CN1CCN(NC(=O)Nc2ccc([N+](=O)[O-])cc2)CC1,0%,-1%,x,-2%,29%,-14%
Cc1nnc(SCC(=O)Nc2ccccc2C(=O)NC2CC2)s1,-3%,11%,45µM*,3%,56%,11%
COc1ccccc1NC(=O)c1cc2cc(Br)ccc2oc1=N,-8%,67%,-1%,-26%,5%,-22%
CCN(Cc1nc2ccccc2c(=O)[nH]1)Cc1nc2ccsc2c(=O)[nH]1,-6%,3%,14%,-30%,20%,-27%
Cc1cc(C)c(C#N)c(N2CCCC2)n1,-1%,10%,32%[59 µM],4%,39%,10%
CC1CCC(NC(=O)COC(=O)CSc2ccc(C(N)=O)cc2[N+](=O)[O-])CC1 (configuration not stated),-28%,-28%,50µM*,-17%,30%,-6%
Cc1ccc(S(=O)(=O)/N=C2/NC(=O)/C(=C/c3cccnc3)S2)cc1,-17%,-39%,7%,-25%,0%,11%[57.1 µM]
CC[n+]1c(C)cc(C)n1-c1ccccc1,-9%,40µM*,50µM*,u,27%,x
Cc1nc2ccccc2c(=O)n1/N=C1\C(=O)N(C)c2ccccc21,x,x,-2%,x,x,-23%
COc1cc2c(cc1OC)CN(Cc1cc(=O)n3cc(C)ccc3n1)CC2,-10%,-4%,35µM*,-16%,36%,-1%
COc1ccc(/C=N/N2CCN(C3c4ccccc4-c4ccccc43)CC2)cc1O,27µM*,-11%,u,u,u,35µM*
NS(=O)(=O)c1ccc(NC(=S)NCCc2ccccc2)cc1,6.7µM*,u,11µM*,-27%,-25%,-25%
Cc1cc(C)cc(NC(=O)Cn2c(SCc3cc(C)ccc3C)nc3ccncc32)c1,x,x,u,x,x,-8%
O=C1NCCN2CC3(CCN(C(=O)NC4CCCCC4)CC3)CC12 (configuration not stated),x,138%,x,x,x,x
CSc1nnc(N2C(=O)C(O)=C(C(=O)c3ccco3)C2c2ccccc2)s1 (configuration not stated),-11%,u,40µM*,u,-1%[57 µM],u
COc1ccc(N=Nc2c(C)[nH][nH]c2=O)cc1,-17%,u,u,-34%,-30%,56µM*
O=S(=O)(Nc1ccc(C(O)(C(F)(F)F)C(F)(F)F)cc1)c1ccc(Cl)c2nonc12,-30%,x,x,x,x,x
ONC(=Nc1ccc(Cl)cc1)c1ccc(Cl)cc1,-8%,u,9%[12.7 µM],-28%,6%,3%
Cc1noc(C)c1S(=O)(=O)Nc1ccccc1OC(F)(F)F,-12%,416%,x,-23%,31%,0%
COc1ccccc1CNC(=O)C(=O)NCC1CCCO1 (configuration not stated),0%,0%,u,-3%,7%,-6%
Cc1c(-c2ccc(F)cc2)[nH]c2ccc(CNC(=O)[C@@H]3CCCO3)cc12,x,15%,x,x,x,x
O=[N+]([O-])c1ccccc1CN1CCN(S(=O)(=O)Cc2ccccc2)CC1,-15%,u,x,0.79µM*,u,45µM*
COCCc1ncc(CN2CCC(C(=O)Nc3cccc(-c4cscn4)c3)CC2)cn1,19µM*,0%,-2%,u,21%,-8%[57.1 µM]
COc1ccc(S(=O)(=O)Nc2ccc3c(c2)CCC3)cc1,3.8µM*,u,-8%,10µM*,-12%,6%
